Measured potencies and affinities stand elsewhere. Active and inactive are the calls of the source. The rule behind the calls is not given here.
Tested on: Drosophila melanogaster bursicon receptor LGR2 (rickets)
Experiment: LGR2 antagonists, dose response, cell-based, HEK293, CRE-luciferase reporter, cherry pick, set 2 (AID 743343)
Details: bursicon-induced cAMP antagonist; series mostly up to 35 µM

Structure (SMILES) | outcome
O=C(O)c1nn(Cc2ccc(Cl)cc2Cl)c2ccccc12 | inactive
Cc1ccc2c(c1)C1CN(C)CCC1N2C(=O)c1cn(-c2ccccc2)nc1-c1ccccc1 (stereo not drawn) | inactive
O=c1c2ccccc2nc(/C=C/c2ccc([N+](=O)[O-])o2)n1-c1ccc(O)cc1 | inactive
